Assay [1] in a line: HepG2 liver cancer cell viability effects, profiling panel, resazurin fluorescence, 24 h, PK04 Diversity Set (AID 1172). Note: test concentration not given here. The settings on record: higher = more signal.
The nature of assay [2]: basal S. cerevisiae growth modulation, no modifier, primary screen, OD600, strain BY4716, 24 h, basal condition (AID 1173). The settings on record: OD600, 24 h, higher = more signal, called active from +8 up or from −8 down.
Assay [3] in a line: MM1S myeloma cell viability, profiling panel, resazurin fluorescence, basal, 24 h, PK04 Diversity Set (AID 1174). Note: test concentration not given here. The settings on record: higher = more signal, called active from +8 up or from −8 down.
The target of assay [4] is Dihydroorotate dehydrogenase (quinone), mitochondrial (Plasmodium falciparum (isolate 3D7)) (UniProt Q08210). Put plainly: PfDHODH enzyme inhibitors, primary screen, biochemical, C-terminal His tag, absorbance 600 nm (AID 1175).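 Note: recombinant parasite enzyme with a five histidine tag at its C terminus; test concentration not given here.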 The settings on record: DCIP absorbance 600 nm, higher = more signal, called active from +8 up or from −8 down.
Sequence of Dihydroorotate dehydrogenase (quinone), mitochondrial (Plasmodium falciparum (isolate 3D7)) (Q08210 whole entry, looked up): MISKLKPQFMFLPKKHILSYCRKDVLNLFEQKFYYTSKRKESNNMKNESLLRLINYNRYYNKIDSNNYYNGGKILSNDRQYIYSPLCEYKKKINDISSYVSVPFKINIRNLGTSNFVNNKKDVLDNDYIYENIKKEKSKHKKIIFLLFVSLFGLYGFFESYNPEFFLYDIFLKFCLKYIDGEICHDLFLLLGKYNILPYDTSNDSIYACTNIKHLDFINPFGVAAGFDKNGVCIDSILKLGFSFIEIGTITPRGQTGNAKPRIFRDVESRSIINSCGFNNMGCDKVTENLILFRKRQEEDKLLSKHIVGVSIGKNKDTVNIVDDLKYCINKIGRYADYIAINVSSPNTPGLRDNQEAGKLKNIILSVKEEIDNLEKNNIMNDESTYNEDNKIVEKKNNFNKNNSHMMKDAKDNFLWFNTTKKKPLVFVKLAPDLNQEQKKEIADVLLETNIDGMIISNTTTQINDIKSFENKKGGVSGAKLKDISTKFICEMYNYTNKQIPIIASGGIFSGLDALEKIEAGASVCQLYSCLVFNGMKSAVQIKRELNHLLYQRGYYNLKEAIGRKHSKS
A short description of assay [5]: P. aeruginosa biofilm formation inhibitors, primary screen, strain PAO1, LB-PBS medium, absorbance 600 nm (AID 1176). Note: test concentration not given here. The settings on record: P. aeruginosa PAO1 growth/biofilm, A600, 12 h; higher = more signal.
Assay [6] in a line: S. cerevisiae RM11-1a growth modifiers, primary screen, strain RM11-1a, OD600, basal, 24 h (AID 1177).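 Note: cultures grown under basal conditions with no added stressor; test concentration not given here.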 The settings on record: OD600, 24 h, higher = more signal, called active from +8 up or from −8 down.
Assay [7] in a line: E. coli acrAB mutant growth effects, primary screen, E. coli filamentation inducers, strain DRC39, OD650, 24 h (AID 1178).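 Note: growth measured as culture turbidity by optical density at 650 nm; test concentration not given here.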 The settings on record: higher = more signal, called active from +8 up or from −8 down.
Assay [8] can be described thus: E. coli acrAB mutant growth effects, primary screen, E. coli filamentation inducers, strain DRC39, OD650, 48 h (AID 1179).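 Note: screen aims at cell division blockers that make cells filament.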 The settings on record: E. coli DRC39 delta-acrAB growth, higher = more signal, called active from +8 up or from −8 down.
Assay [9] can be described thus: RPMI8226 myeloma cell viability, profiling panel, resazurin fluorescence, basal, 24 h, PK04 Diversity Set (AID 1180).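 Note: RPMI8826 multiple myeloma cell line at 5000 cells per well; test concentration not given here.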 The settings on record: higher = more signal.
Assay [10] has as its target E3 ubiquitin-protein ligase XIAP (Homo sapiens) (UniProt P98170). Put plainly: XIAP binders, primary screen, biophysical, small-molecule microarray, fluorescence 635 nm (AID 1181).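 Note: score merges 667 nm emission and signal to noise over triplicate slides.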 The settings on record: small-molecule microarray binding, higher = more signal.

Active and inactive are the calls of the source. Unless noted, the rule behind the calls is not given here.

Sequence of E3 ubiquitin-protein ligase XIAP (Homo sapiens) (P98170 whole entry, looked up): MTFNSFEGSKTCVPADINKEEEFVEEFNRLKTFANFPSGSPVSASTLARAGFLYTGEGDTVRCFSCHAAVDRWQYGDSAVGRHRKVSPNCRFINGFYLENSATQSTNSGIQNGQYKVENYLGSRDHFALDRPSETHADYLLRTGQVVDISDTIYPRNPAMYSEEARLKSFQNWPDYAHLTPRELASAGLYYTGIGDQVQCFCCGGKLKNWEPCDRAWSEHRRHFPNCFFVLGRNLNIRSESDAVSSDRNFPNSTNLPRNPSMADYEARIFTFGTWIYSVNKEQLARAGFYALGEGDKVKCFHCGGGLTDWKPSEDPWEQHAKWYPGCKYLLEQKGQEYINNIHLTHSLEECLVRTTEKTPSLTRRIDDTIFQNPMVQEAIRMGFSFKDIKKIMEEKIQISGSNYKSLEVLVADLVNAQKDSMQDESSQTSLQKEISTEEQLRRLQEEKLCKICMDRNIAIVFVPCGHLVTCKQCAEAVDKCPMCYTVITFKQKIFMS

As to `[N-]=[N+]=NCc1ccccc1C[C@@]1(C(=O)NCc2ccccc2)N=C(c2ccc(OCCCO)cc2)O[C@@H]1c1ccccc1N=[N+]=[N-]`, the z-score was 0.279 in assay [1]; 0.85 (inactive) in assay [2]; -0.806 (inactive) in assay [3]; 1.39 (inactive) in [5]; 1.49 (inactive) in [6]; 0.423 (inactive) in assay [7]. For the same compound, the values for the z-score in [8] and in assay [9] were -0.335 (inactive) and -0.686, respectively. Moreover, the values for the composite z-score in assay [4] and in [10] were 0.805 (inactive) and -0.11, respectively.

Consider `CCOC(=O)C[C@H]1[C@H](OC(=O)c2cc3ccccc3oc2=O)[C@@H](NC(=O)c2ccc(-c3ccccc3)cc2)c2cc(OCCCO)ccc2N1C(=O)c1ccc2ccccc2n1`, for which the z-score in assay [1] is 0.867; in assay [2], 0.753 (inactive); in [3], 0.389 (inactive); in assay [5] it was -0.0218 (inactive); in assay [6] it was 1.54 (inactive); in assay [7] it was 0.97 (inactive). The z-score is 0.211 (inactive) in assay [8] and 0.0692 in assay [9]. For the same compound, the composite z-score was -0.0286 (inactive) in [4] and 0.023 in assay [10].

As to `Cc1ccc(S[C@]2(C(=O)NCC(F)(F)F)CC(=O)N(C3CCCCC3)[C@@H]2c2ccc(CO)cc2I)cc1`, the z-score in [1] was 0.04; in assay [2] it was 0.108 (inactive); in assay [3], 0.384 (inactive); in assay [5] it was 0.201 (inactive); in [6] it was -0.531 (inactive); in assay [7], -0.0243 (inactive). Further, the z-score was -0.223 (inactive) in [8] and -0.128 in [9]. Besides, the values for the composite z-score in [4] and in [10] were 0.0443 (inactive) and -0.12, respectively.

For the compound `C=C(/C(=C/C[C@H](OC(=O)c1ccncc1)c1ccc(CO)o1)c1cc(C(=O)OC)ccc1OC)C(C)C`, the z-score in assay [1] is -0.154; in assay [2], -0.368 (inactive); in assay [3] it was -0.797 (inactive); in [5] it was 1.38 (inactive); in assay [6], 0.112 (inactive); in [7] it was -0.825 (inactive). The z-score is -0.655 (inactive) in [8] and -0.9 in [9]. For the same compound, the figures for the composite z-score in assay [4] and in assay [10] were -0.913 (inactive) and -0.124, respectively.

As to `COCCOC(=O)N1C(=O)[C@@]2(c3cc(C#CC4=CCCCC4)ccc31)[C@H](c1ccc(O)cc1)N1[C@H](c3ccccc3)[C@H](c3ccccc3)OC(=O)[C@H]1[C@@H]2C(=O)N1CCN(c2ncccn2)CC1`, the z-score is 0.295 in [1]; 0.343 (inactive) in assay [2]; 0.182 (inactive) in assay [3]; 0.29 (inactive) in assay [5]; 0.516 (inactive) in assay [6]; 0.777 (inactive) in assay [7]. For the same compound, the results for the z-score in [8] and in assay [9] were 0.731 (inactive) and -0.169, respectively. Moreover, the composite z-score is 0.524 (inactive) in assay [4] and -0.0761 in assay [10].

In the case of `[N-]=[N+]=Nc1ccccc1C[C@]1(C(N)=O)N=C(c2ccc(OCCCO)cc2)O[C@H]1c1ccccc1N=[N+]=[N-]`, the z-score is -0.0314 in [1]; -2.88 (inactive) in [2]; -1.55 (inactive) in assay [3]; -0.193 (inactive) in [5]; -0.315 (inactive) in assay [6]; 0.892 (inactive) in [7]. Besides, the z-score in assay [8] was -0.142 (inactive); in assay [9] it was -1.64. The composite z-score in assay [4] is -0.398 (inactive); in assay [10], -0.248.

`O=C1OCC=C[C@H]2OC34C=CCN(c5ccc(Cl)cc5)C(=O)[C@H]3N(CCO)C(=O)[C@@H]4[C@@H]12` (stereo not given in full): the z-score in assay [1] is -0.222; in assay [2] it was 0.52 (inactive); in assay [3] it was 0.296 (inactive); in assay [5], -0.401 (inactive); in [6], 0.568 (inactive); in assay [7], 0.973 (inactive). Besides, the z-score is 1 (inactive) in assay [8] and 0.825 in assay [9]. The values for the composite z-score in [4] and in [10] were 0.198 (inactive) and -0.22, respectively.

Take `COCCOC(=O)N1C(=O)[C@@]2(c3cc(C#Cc4ccc(OC)cc4)ccc31)[C@H](C(=O)Nc1nc3ccccc3s1)[C@H]1C(=O)O[C@H](c3ccccc3)[C@H](c3ccccc3)N1[C@@H]2c1ccc(OCCO)cc1`: the z-score in assay [1] was -0.635; in [2] it was 3.03 (inactive); in assay [3] it was -0.63 (inactive); in assay [5], 2.32 (inactive); in assay [6] it was 3.64 (inactive); in [7], -0.358 (inactive). Further, the z-score in assay [8] was -0.486 (inactive); in [9], -0.56. In addition, the composite z-score in assay [4] was -0.27 (inactive); in assay [10], -0.075.

Take `O=C1O[C@@H](c2ccccc2)[C@@H](c2ccccc2)N2[C@@H](c3ccc(OCCO)cc3)[C@]3(C(=O)Nc4ccccc43)[C@@H](C(=O)O)[C@H]12`: the z-score in [1] is -0.273; in assay [2], -0.624 (inactive); in assay [3] it was 0.432 (inactive); in assay [5], 0.449 (inactive); in assay [6] it was -0.66 (inactive); in [7], 0.468 (inactive). In addition, the z-score in [8] is -0.513 (inactive); in assay [9] it was 0.441. The composite z-score in [4] was -1.09 (inactive); in assay [10], -0.0339.

Consider `C=C[C@@H](OC)[C@H](OC(=O)Nc1ccc(SC)cc1)c1ccc(O)c(F)c1`, for which the z-score was -0.626 in assay [1]; -2.65 (inactive) in [2]; -0.807 (inactive) in assay [3]; 1.22 (inactive) in assay [5]; 1.95 (inactive) in assay [6]; -0.881 (inactive) in [7]. For the same compound, the z-score was -1.19 (inactive) in assay [8] and -0.649 in assay [9]. Besides, the composite z-score in assay [4] was 0.592 (inactive); in assay [10], -0.117.

In the case of `O=C1C2C=CC(C(O)c3ccc(F)cc3)N(n3cnnc3)C2C(=O)N1Cc1ccccc1` (stereo not given), the z-score in assay [1] was -1.05; in assay [2], 0.885 (inactive); in assay [3], -0.794 (inactive); in [5] it was -0.128 (inactive); in assay [6] it was -0.592 (inactive); in assay [7], -0.352 (inactive). Further, the z-score is -0.434 (inactive) in assay [8] and -1.47 in assay [9]. The composite z-score in [4] was -0.188 (inactive); in assay [10] it was -0.145.

Consider `CCCCCCc1nc(-c2cc(C)c(OC)c(C)c2)c(C)c2c1[Si](C(C)C)(C(C)C)OC2`, for which the z-score in assay [1] is -0.52; in assay [2] it was -0.214 (inactive); in [3], 0.899 (inactive); in [5] it was 0.374 (inactive); in assay [6], -0.199 (inactive); in [7], 0.326 (inactive). The z-score in assay [8] is -0.461 (inactive); in assay [9] it was 0.736. Moreover, the composite z-score is -2.86 (inactive) in assay [4] and -0.0994 in assay [10].

For the compound `NC(=O)N1C(=O)C2C(C1=O)C1C=C(CCCO)C2C(c2cccs2)N1Cc1cccc(OC(F)(F)F)c1` (stereo not given), the z-score is 0.0214 in assay [1]; -3.57 (inactive) in [2]; -0.637 (inactive) in assay [3]; -0.223 (inactive) in assay [5]; 0.199 (inactive) in assay [6]; -0.205 (inactive) in [7]. Besides, the z-score in assay [8] was -0.692 (inactive); in assay [9], -0.18. The composite z-score in [4] is -0.376 (inactive); in [10], 0.195.

Values taken from PubChem BioAssay.
